# Assay outcomes: PubChem, National Center for Advancing Translational Sciences (NCATS)
# TDP1 inh – blocks human tyrosyl-DNA phosphodiesterase 1. Q9NUW8. recombinant TDP1, AlphaScreen DNA substrate cleavage. Potency, µM (doses to about 130 µM), for inactives: at the highest dose activity change, negative = inhibition, actives largely listed as inhibitors. 350,000 compounds, 0.28% hits. AID 485290; further: on the % scale 0 is the no-effect control and ±100 the full control effect; nearly all actives have a fitted effect of over 40% in size
#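 Tdp1 1 nM final; 15 min RT w/ cpd; substrate 15 nM, 5 min; beads 10 ug/ml, 10 min; AlphaScreen read. Neg ctrl: no enzyme.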
# DT40 TDP1 CPT – growth inhibition of DT40 Tdp1-/-;hTDP1 cells with camptothecin (screen for TDP1 inhibitors); Potency, µM (titrated, usually from 46.2 µM), without a hit: at the top dose activity change, negative = growth inhibition, hits mostly inhibitors; chicken DT40 Tdp1-/-;hTDP1 cells + 20 nM CPT, ATP luminescence, 48 h; AID 686979; 420,000 compounds, 12% hits; further: on the % scale 0 is the no-effect control and ±100 the full control effect; nearly all actives have a fitted effect of over 55% in size
#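 Cell growth measured by CellTiter-Glo luminescence after a minimum 48 h, 37 C compound exposure with 20 nM CPT in Tdp1-knockout DT40 cells stably expressing hTDP1, seeded 400/well; qHTS titration format.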
# DT40 TDP1 no CPT – qHTS for Inhibitors of human tyrosyl-DNA phosphodiesterase 1 (TDP1): qHTS in cells in absence of CPT. DT40 Tdp1-/- hTDP1 cells, no CPT, ATP luminescence, 48 h. Potency, µM (highest dose often 46.2 µM), inactives show at the highest dose activity change, negative = growth inhibition, most hits filed as inhibitors. 420,000 compounds, 15% hits; further: on the % scale 0 is the no-effect control and ±100 the full control effect; nearly all actives have a fitted effect of over 55% in size
#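 Readout: luminescence from CellTiter-Glo after 30 min in the dark at RT. Cells: DT40 Tdp1-/- with stable hTDP1, 400/well. Exposure: compounds alone, ≥48 hr, 37 °C.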
# ClpP mod – qHTS Assay for Activators of ClpP; AID 651965, 2013; Potency, µM (titrated, usually from 57.5 µM), for inactives: at the top dose activity change, negative = active; ATP-dependent Clp protease proteolytic subunit (Bacillus subtilis (strain 168)), P80244; 340,000 compounds, 1.9% hits; purified B. subtilis ClpP, FRET peptide cleavage, 20 min; active means well fitted falling curve with a large enough effect; inconclusive means small, poorly fitted or top-dose-only effect; inactive means no such curve, though single readings can be large or run the other way; further: the source files actives as falling curves though it sought activators and does not explain the sign; nearly all actives have a fitted effect of over 65% in size
#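 FRET quenching reversal measured ClpP activation: 10 microg/mL B. subtilis ClpP at pH 8 with the FRET-FV decapeptide, read at 430 nm after 320 nm excitation. The 20-min minus 0-min signal was scaled between DMSO/no-enzyme wells and ADEP (5.8 microM final).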
# * = called active by the depositor; u = inconclusive; x = no result shown; ! = not confirmed by another sample; [ ] = remark or other dose. Sampled rows, rich in hits. Any-hit rate of the full collection: about 17%. Unless noted, the call rests on the fitted dose curve; in most records, active means well fitted curve in the direction sought with a large enough effect; inconclusive means small, poorly fitted or top-dose-only effect, or another doubt; inactive means no such curve, though single readings can be large; an effect the other way counts as inactive or inconclusive. Potency means the concentration at half of the fitted maximal effect.
SMILES,TDP1 inh,DT40 TDP1 CPT,DT40 TDP1 no CPT,ClpP mod
N#Cc1c(Oc2cccc(OS(=O)(=O)CCCC(F)(F)F)c2)cccc1C(F)(F)F,-1%,x,x,x
COC(=O)c1c2[n+](cc3cc(OC)c(OC)cc13)CCc1cc(OC)c(OC)cc1-2,x,18µM*,21µM*,x
CC1CCC(C(C)C)C(OC(=O)Cn2c(COc3ccccc3)[n+](C)c3ccccc32)C1 (configuration not stated),x,0.58µM*,1µM*,x
O=C1NCN(c2ccccc2)C12CCN(C(c1ccnc3ccccc13)c1nnnn1C1CCCC1)CC2 (configuration not stated),x,u,u,-2%
COc1ccc(NC(=O)Nc2cccc3c2O[C@H](CN(C)C(=O)NC2CCCCC2)[C@@H](C)CN([C@H](C)CO)C3=O)cc1,0%,u,u,-1%
CCCCCn1c(=O)c(C(=O)Nc2ccccc2C)c(O)c2ccccc21,x,21%,2%,x
O=C1NC(=O)N(CCc2ccc(F)cc2)C(=O)/C1=C\C=C\c1ccccc1,2%,2.3µM*,3.7µM*,x
CC1([N+](=O)[O-])COP(=O)(Nc2cccc(Br)c2)OC1 (configuration not stated),x,-11%,u,3%
Cc1cccc(NC(=O)c2ncn3c2C(=O)NC[C@@H]3C)c1,x,-4%,u,0%
CCOP(=O)(NC(C)C)Oc1ccc(SC)c(C)c1 (configuration not stated),-5%,22µM*,22µM*!,0%
CCn1nc(-c2ccccc2)nc2c(=O)n(C)c(=O)nc1-2,5%,1.3µM*,2.6µM*,0%
CCC(=Nc1ccc(OC)cc1OC)c1c(O)n(C2CCCCC2)c(=O)[nH]c1=O,9%,u,u,-2%
c1ccc2c(c1)Sc1ccccc1N2CC1CN2CCC1CC2 (configuration not stated),8%,2.7µM*!,6.7µM*,-5%
O=C(NC(=O)c1c(F)cccc1F)Nc1ccc(Cl)cc1,2%,-9%,-7%,x
Cn1c(=O)oc2cc(S(=O)(=O)N3CCCC(C(=O)Nc4ccccn4)C3)ccc21 (configuration not stated),0%,u,-13%,-1%
COc1ccc(-n2c(-c3ccccc3Br)nc3ccccc3c2=O)cc1,x,u,21µM*,x
CCOP(=S)(OCC)Oc1ncn(-c2ccccc2)n1,-4%,x,x,x
O=C(NCc1ccco1)c1ccc(Cn2c(=O)c3ccccc3n(Cc3cccc(F)c3)c2=O)cc1,-2%,u,u,-15%
C[C@@H]1O[C@@H](O[C@@H]2C=C3CC[C@@H]4[C@H](CC[C@]5(C)[C@@H](c6ccc(=O)oc6)CC[C@]45O)[C@@]3(C)CC2)[C@H](O)[C@H](O)[C@H]1O,x,0.14µM*,0.13µM*,x
CC1=C2C(=O)C3C(CC=C4CC(O)CCC43C)C2CCC12OC1CC(C)CNC1C2C (configuration not stated),x,-13%,-15%,x
O=C(Nc1ccc(Cl)c(C(F)(F)F)c1)c1ccc2c(c1)CCN2S(=O)(=O)c1ccccc1,5%,9.2µM*,9.2µM*,-6%
CCC1C(=O)OC[C@H]1Cc1cncn1C (some centres not stated),10%[56.1 µM],5%,-6%,x
CCCCOc1ccc(Cn2c(=O)oc3ccccc32)cc1,3%,u,u,3%
CCOC(=O)C1C(C=C(C)C)C1(C)C (configuration not stated),8%,-5%,17%,x
CC(C)(C)c1ccc(CSc2cnn(C(C)(C)C)c(=O)c2Cl)cc1,x,0.16µM*,0.033µM*,-2%
SMILES,TDP1 inh,DT40 TDP1 CPT,DT40 TDP1 no CPT,ClpP mod
C=C1C(=O)O[C@@H]2C[C@@H](C)[C@@H]3C4OC4C(=O)[C@@]3(C)[C@@H](O)[C@H]12 (some centres not stated),0%,1µM*,0.52µM*,-4%
Nc1ccc(Cl)cc1N,21%,u,-29%[92.5 µM],x
O=C1CSC(c2ccccc2Cl)c2cc(Cl)ccc2N1 (configuration not stated),15%,u,39µM*,x
COCCCn1c(-c2ccc(OC)cc2)cc(C(=O)NC2CCCCCCC2)c1C,3%,21µM*,15µM*,2%
Cc1nc(-c2cccc(NC(=O)c3ccc(Cl)c(S(=O)(=O)N4CCCC4)c3)c2)cs1,x,u,8.2µM*,-10%
C#CCOC(C(=O)OCCN(C)C)(c1ccccc1)c1ccccc1,x,21µM*,12µM*,x
O=C1CC2OCC=C3CN4CC[C@]56c7ccccc7N1[C@H]5[C@H]2C3C[C@H]46 (some centres not stated),4%,x,-8%,x
NCC[C@H](O)C(=O)N[C@@H]1C[C@H](N)[C@@H](O[C@H]2O[C@H](CN)[C@@H](O)[C@H](O)[C@H]2N)[C@H](O[C@@H]2O[C@H](CO)[C@@H](O)[C@H]2O)[C@H]1O,x,-4%[21.1 µM],-1%[21.1 µM],x
CCOC(=O)[C@]12Cc3cc(OC)ccc3[C@H]1N(CC(=O)OC)C(=O)c1cc(OC)ccc12,x,18µM*,6.5µM*,-2%
Fc1ccc(Cn2nnnc2CN2CCC(n3nnc4cc(C(F)(F)F)ccc43)CC2)cc1,x,18µM*,u,0%
O=C(N/N=C/c1c(O)n(CCC2=CCCCC2)c(=O)[nH]c1=O)c1ccccc1,7%,u,21µM*,-19%
CC(C)NCC(O)c1ccc(C2CCCC2)cc1 (configuration not stated),0%,16µM*,16µM*,-2%
O=c1[nH]c(O)c(/C=C2/C=CC(c3cc(Cl)ccc3Cl)=N2)c(=O)[nH]1,-3%,5.8µM*,6.5µM*,x
c1cnc(N2CC3(CCNCC3)C2)nc1,x,7%,-7%,x
Cc1cc(S(=O)(=O)NC(C)C)ccc1OCC(=O)N1CCN(Cc2ccc3c(c2)OCO3)CC1,7%,16µM*,u,-2%
Cc1ccc2c(c1)C1CN(C)CCC1N2C(=O)CCCN1C(=O)c2cccc3cccc(c23)C1=O (configuration not stated),1%,-11%,u,x
CC(C)CCn1c(N)c(C(=O)NCc2cccs2)c2nc3ccccc3nc21,-3%,u,u,14µM*
O=S(=O)(c1ccc(Cl)cc1)N1CCC(n2cnc3cc(C(F)(F)F)ccc32)CC1,x,u,u,-12%
CC(=O)Oc1ccc2c3c1O[C@H]1[C@@H](OC(C)=O)C=C[C@H]4[C@@H](C2)N(C)CC[C@@]341,x,-28%[92.5 µM],u,x
CCOC(=O)C(O)(c1ccc(NC(=O)NC2CCCCC2)cc1)C(F)(F)F (configuration not stated),4%,-24%,u,-1%
Fc1ccc(C2=CCN(C(c3cccs3)c3nnnn3CCc3ccccc3)CC2)cc1 (configuration not stated),2%,u,u,-3%
CNCc1ccccc1,11%,2%,u,x
CC1(C)N(O)C(c2ccc(C(=O)O)cc2)=[N+]([O-])C1(C)C,10%[56.1 µM],9%,-13%,x
CN1CCC2(CC1)CCN(C(=O)Oc1ccccc1)CC2,x,5%,-11%,x
C[n+]1c(-c2ccccc2)cc(CCCCc2cc(-c3ccccc3)[n+](C)c(-c3ccccc3)c2)cc1-c1ccccc1,3%,2.6µM*,5.2µM*,x
CCOC(=O)c1c(N)n(Cc2ccc(OC)cc2)c2nc3ccccc3nc12,-2%,x,x,x
